IL1B secr inh: inflammasome signaling inhibition, IL-1 beta readout | THP-1 LPS/ATP IL-1B secretion, AlphaLISA, 16 h; hits give low values | activity change, % at 57.5 µM | 4.7% of 360,000 active; in the data active = activity change below about -50%; inconclusive = mostly about -30% to -49%; note: % is set by controls: 0 for no effect and ±100 for the full control effect
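THP-1 cells pretreated 1 hr with compounds (up to 57.5 uM final), then stimulated with LPS (250 ng/mL final) plus ATP (1.25 mM final); secreted IL-1B measured by AlphaLISA after 16 hr, decreased signal indicating inhibition.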
USP2a inh: blocks human ubiquitin-specific protease USP2a; O75604; USP2 core, Ub-CHOP2 coupled fluorogenic reporter, 485/531; Potency, µM (series often up to 38.3 µM), without a hit: top-dose activity change, negative = inhibition, actives largely listed as inhibitors; 0.01% of 330,000 active; AID 463254;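 note: potency is the fitted concentration of half-maximal effect; plate controls were DMSO wells for no effect and full inhibition by NEM control for full effect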
Target sequence (O75604 whole entry, looked up): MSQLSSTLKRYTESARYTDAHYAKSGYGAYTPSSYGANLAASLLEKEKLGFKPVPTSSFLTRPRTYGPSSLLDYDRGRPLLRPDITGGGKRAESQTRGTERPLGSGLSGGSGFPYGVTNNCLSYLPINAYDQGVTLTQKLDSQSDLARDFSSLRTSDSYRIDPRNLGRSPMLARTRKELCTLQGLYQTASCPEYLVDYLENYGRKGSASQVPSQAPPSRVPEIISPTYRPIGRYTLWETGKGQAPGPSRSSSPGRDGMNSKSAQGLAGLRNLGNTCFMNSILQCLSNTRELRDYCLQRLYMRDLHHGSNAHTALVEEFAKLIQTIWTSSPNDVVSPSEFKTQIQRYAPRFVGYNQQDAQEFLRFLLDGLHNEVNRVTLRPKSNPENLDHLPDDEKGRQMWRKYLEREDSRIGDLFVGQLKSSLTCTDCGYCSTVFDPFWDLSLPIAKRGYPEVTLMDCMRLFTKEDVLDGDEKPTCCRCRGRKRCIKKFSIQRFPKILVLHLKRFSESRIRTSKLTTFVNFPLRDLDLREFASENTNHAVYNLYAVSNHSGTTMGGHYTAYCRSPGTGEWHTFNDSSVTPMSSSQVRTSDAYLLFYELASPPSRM
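USP2 core (10nM final) preincubated 30min RT with compound in 20mM Tris-HCl pH 8.0, 2mM CaCl2, 2mM beta-mercaptoethanol, 0.05% CHAPS; 25nM Ub-CHOP2 plus 25nM reporter substrate added, fluorescence (Ex485/Em531) read after 60min.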
S2 tox: viability counter-screen for ATXN expression inhibitors; 0.49% of 400,000 active; Potency, µM (series often up to 56.7 µM), actives largely listed as cytotoxic; AID 651635; S2 cells (HEK-293 line with an ATXN2-luciferase reporter) viability, CellTiter-Fluor protease fluorescence, 24 h; note: potency is the fitted concentration of half-maximal effect; nearly all actives have a fitted effect of over 40% in size
ATXN2 expr inh: inhibitors of ATXN2 expression; HEK-293 ATXN2-luciferase reporter, luminescence, 24 h; Potency, µM (top dose mostly 57 µM), for the others: at the top dose activity change, negative = inhibition, hits mostly inhibitors; 0.72% of 360,000 active; note: potency is the fitted concentration of half-maximal effect; % is set by controls: 0 for no effect and ±100 for the full control effect; nearly all actives have a fitted effect of over 55% in size
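ATXN2-luciferase reporter cells (luciferase flanked by upstream and downstream ATXN2 gene portions) were treated 24 h at 37 °C with compounds at up to 57 uM. SteadyGlo luminescence gave expression; GF-AFC fluorescence gave viability.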
USP1-UAF1 inh: USP1/UAF1 (human) deubiquitinase inhibition; recombinant USP1/UAF1, Ub-Rhodamine cleavage fluorescence; 0.23% of 390,000 active; Potency, µM (highest dose often 57.1 µM), without a hit: at the top dose activity change, negative = inhibition, usual class: inhibitors; O94782; AID 743255; note: potency is the fitted concentration of half-maximal effect; % is set by controls: 0 for no effect and ±100 for the full control effect; nearly all actives have a fitted effect of over 60% in size
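USP1/UAF1 complex (1 nM) preincubated 15 min at room temperature with compound, then Ub-Rho substrate (150 nM final) added. Kinetic fluorescence at 480/540 nm over 6 reads at 60 s intervals; 50 mM HEPES pH 7.8, 0.5 mM EDTA, 0.1 mg/ml BSA, 1 mM TCEP, 0.01% Tween-20.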
* hit, by the source's call; i = inactive; u = inconclusive; x = no result shown. Most compounds without a hit are left out; they make up all but 4.8% or so of the library. Unless noted, calls come from the whole dose curve; as a rule, active = well fitted curve in the direction sought with a large enough effect; inconclusive = small, poorly fitted or top-dose-only effect, or another doubt; inactive = no such curve, though single readings can be large; an effect the other way counts as inactive or inconclusive.

SMILES	IL1B secr inh	USP2a inh	S2 tox	ATXN2 expr inh	USP1-UAF1 inh
COC(=O)c1ccc(CN2CCC3(CCC(CNC(=O)c4ccccc4)O3)CC2)cc1 (stereo not drawn)	x	x	i	x	x
COc1cc(C2C3=C(CC(C)(C)CC3=O)NC3=C2C(=O)c2ccccc23)ccc1O (stereo not drawn)	5	0%	u	-10%	-17%
CC(C)CNC(=O)CSc1nc2nn(-c3ccccc3)c(=O)c-2c2n1CCCCC2	-53*	5%	i	-19%	-5%
O=C1COc2ccc(-c3csc(=Nc4ccc(OC(F)F)cc4)n3CC3CCCO3)cc2N1 (stereo not drawn)	-65*	4%	i	-34%	-13%
O=S(=O)(/C(=C\c1ccc(C(F)(F)F)cc1)c1nc2ccccc2[nH]1)c1ccccc1	-96*	x	7.1µM*	5µM*	-39%
Cc1noc(Cn2c(=O)c3ccccc3n(CC(=O)Nc3ccccc3C(F)(F)F)c2=O)n1	x	x	x	x	-20%
CC1(Oc2cccnc2Cl)CCN(Cc2ccc(OC(F)(F)F)cc2)C1 (stereo not drawn)	-56*	x	i	-13%	x
O=C(N/N=C/c1cccc([N+](=O)[O-])c1)c1c[nH]c2ccccc12	-12	-1%	i	17%	-14%
COc1ccc(C(CCNCc2ccc(OC)c(OC)c2)c2ccc(F)cc2)cc1 (stereo not drawn)	0	8%	i	-1%	u
O=c1[nH]c(SCC2CCCCO2)nc2ccccc12 (stereo not drawn)	-3	6%	i	38%	-4%
COc1ccc(CNC(=O)c2cccc3c(-c4ccc(F)c(F)c4)coc23)cc1OC	-10	x	i	0%	x
O=[N+]([O-])c1ccc(CN2CCN(c3nc4ccccc4s3)CC2)cc1	-18	3%	i	6%	-7%
CCOC(=O)c1c(NC(=O)CN2C(=O)NC3(CCCCCC3)C2=O)sc(C)c1-c1ccc(C)cc1	-9	0%	i	-15%	-11%
Cc1onc(-c2ccccc2)c1C(=O)N/N=C/c1c[nH]c2ccccc12	-72*	-1%	i	u	-17%
[O-][n+]1cccc(CO)c1	x	x	i	0%	x
O=C(c1ccc(S(=O)(=O)Cc2cc(F)ccc2F)c([N+](=O)[O-])c1)N1CCCC1	-108*	-1%	i	9%	-6%
COC1=CC(=O)C(OC)=C(OC)C1=O	-102*	x	25µM*	u	-8%
CN1CCN(CC#CCn2c3ccccc3c3ccccc32)CC1	u	1%	u	25µM*	-3%
COc1cc(/C=N/NC(=O)c2cccc(NC(=O)c3ccccc3C)c2)ccc1O	-6	7%	i	0%	-12%
Cc1cc(-c2ccccc2)nc(N2CCN(c3ccccn3)CC2)n1	32	0%	i	60%	u
Nc1ccc(Oc2ncccn2)cc1	2	5%	u	x	7.9µM*
CC(NC(=O)Nc1nnc(C(F)(F)F)s1)(C(F)(F)F)C(F)(F)F	-62*	-3%	u	u	-5%
O=C(/C=C/c1ccc([N+](=O)[O-])s1)N1CCCCC1	-90*	4%	u	u	-17%
C/C(=N/Nc1ccnc2cc(Cl)ccc12)c1ccc(N)cc1	-10	-6%	25µM*	0%	-22%
Cc1ccc(S(=O)(=O)N2CCCCC2)cc1NC(=O)CNC(C)c1ccc(Cl)c(Cl)c1 (stereo not drawn)	-63*	-15%	u	u	-24%
Cn1cc(-c2[nH]c3cc(NC(=O)[C@H](N)C4CCCCC4)cc4c3c2C=NNC4=O)cn1	x	x	x	1.1µM*	x
Cc1ccc(/C(=C\CN2CCCC2)c2cccc(/C=C/C(=O)O)n2)cc1	x	x	i	x	x
O=c1c(Cl)c(NCCCO)cnn1-c1nc2ccccc2[nH]1	-117*	0%	u	u	-19%
CC(=O)c1ccc(NC(=O)c2cc(S(=O)(=O)N3CCOCC3)ccc2C)cc1	30	-1%	i	-18%	-14%
COc1ccccc1CNC(=O)COC(=O)c1ccccc1SCC(=O)N1CCCC1	-11	-1%	i	30%	-7%

Source: PubChem
